# HP1b binding inh: inhibitors of HP1-beta chromodomain binding to methylated histone tails | P83916 | hit rate 0.56% among 390,000 | AlphaScreen HP1-beta / biotin-H3K9me3 peptide binding | Potency, µM (titrated, usually from 114 µM), for the others: at the top dose activity change, negative = inhibition, actives largely listed as inhibitors; further: potency means the concentration at half of the fitted maximal effect; nearly all actives have a fitted effect of over 70% in size
#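 Compound inhibition of the preformed complex between 50 nM HP1-beta and 50 nM biotinylated H3K9me3 peptide was read by AlphaScreen. Buffer was PBS pH 7.4 with 0.01% Tween-20. Incubations ran 30 min at room temperature, with 10 ug/mL donor/acceptor beads.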
# CtBP-E1A inh: inhibitors of CtBP/E1A interaction. hit rate 0.49% among 340,000. AlphaScreen GST-E1A/His-CtBP binding, 1536-well; stronger effect = lower value. activity change, % (test concentration not listed); in the data active means activity change below about -65%; inconclusive means mostly about -30% to -63%; further: on the % scale 0 is the no-effect control and ±100 the full control effect
#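 AlphaScreen with 125 nM GST-E1A and 125 nM His-CtBP (5X stocks) in Tris pH 8.0, 300 mM NaCl, BSA, Tween 20, TCEP. Compounds preincubated 2 h at 37 deg C, then glutathione donor/nickel acceptor beads added for 1 h at 37 deg C in dark.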
# JMJD2A Tudor: blocks the human JMJD2A Tudor domain | O75164 | AlphaScreen JMJD2A-Tudor / H3K4me3 peptide binding | Potency, µM (doses to about 114 µM), without a hit: top-dose activity change, negative = inhibition, most hits filed as inhibitors | hit rate 4.4% among 390,000; further: potency means the concentration at half of the fitted maximal effect; on the % scale 0 is the no-effect control and ±100 the full control effect; nearly all actives have a fitted effect of over 50% in size
# Six1-Eya2 blk: inhibitors of human Six1/Eya2 interaction; AlphaScreen GST-Six1/His-Eya2 binding, biochemical; stronger effect = lower value; activity change, % (no concentration beside the values); hit rate 0.56% among 360,000; AID 651725; in the data active means activity change below about -65%; inconclusive means mostly about -30% to -63%; further: on the % scale 0 is the no-effect control and ±100 the full control effect
#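 Compounds are tested against tagged Six1 and Eya2 proteins bridged by glutathione donor and nickel acceptor beads; after a one-hour incubation at 37 °C without light, AlphaScreen emission is recorded.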
# BAZ2B block: BAZ2B (human) inhibition; hit rate 4.4% among 360,000; Potency, µM (highest dose often 114 µM), for inactives: at the highest dose activity change, negative = inhibition, actives largely listed as inhibitors; AlphaScreen BAZ2B-H3K14Ac peptide displacement; AID 504333; further: potency means the concentration at half of the fitted maximal effect; on the % scale 0 is the no-effect control and ±100 the full control effect; nearly all actives have a fitted effect of over 60% in size
#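 In this displacement format the biotinylated H3(5-23) peptide acetylated at Lys14 serves as ligand at 50 nM, with BAZ2B at 50 nM in PBS pH 7.4 containing 0.01% Tween-20. Donor and acceptor beads are 10 ug/mL final.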
# G9a inh: blocks human histone lysine methyltransferase G9a. AID 504332. hit rate 8.8% among 350,000. G9a H3K9 monomethylation, AlphaScreen, 2 h. Potency, µM (highest dose often 102 µM), inactives show at the top dose activity, negative = inhibition, hits mostly inhibitors; further: potency means the concentration at half of the fitted maximal effect; on the % scale 0 is the no-effect control and ±100 the full control effect; nearly all actives have a fitted effect of over 75% in size
#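 Methyltransferase reactions run at room temperature for 2 h (20 nM enzyme, 500 nM biotin-H3K9 peptide, 20 uM SAM) after a 15 min compound preincubation; product detected by AlphaScreen beads and anti-H3K9me1 antibody.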
# Active calls of the source: *; ? = inconclusive; / = no result shown; ! = not active in a repeat; [ ] = remark or other dose. A selection: hits, their analogues and other compounds. The true share with any hit is near 10%. Unless noted, the call rests on the fitted dose curve; in most records, active means well fitted inhibition curve with a large enough effect; inconclusive means small, poorly fitted or top-dose-only effect; inactive means no such curve, though single readings can be large or run the other way.
SMILES,HP1b binding inh,CtBP-E1A inh,JMJD2A Tudor,Six1-Eya2 blk,BAZ2B block,G9a inh
CN(C(=O)CSc1nc2ccccc2[nH]1)c1ccc(F)cc1,23.1%,/,6.9%,/,-1.4%,-4.8%[59 µM]
Cc1noc(NS(=O)(=O)c2ccc(N/C=C/C(=O)c3ccc4c(c3)OCO4)cc2)c1C,11.6%,?,-21.4%,?,?,79.4µM*
O=C(CCCn1c(=S)[nH]c2ccsc2c1=O)NCc1ccco1,4.4%,-3.8,56.2µM*,-1.1,?,?
S=c1[nH]nc(-c2ccc(Cl)cc2Cl)n1-c1ccc(Cl)cc1,16.1%,1.6,-25.3%,-3.9,?,/
C#CCOCCOCCOCCNc1nc(N2CCN(C(=O)Cn3cc(CC(C)O)nn3)CC2)nc(N2CCN(C(=O)Cn3cc(CC(C)O)nn3)CC2)n1 (stereo not given),30.4%,/,-2.1%,-2.9,-5.2%,?
CC(C)CN(C(=O)CSc1nnc2ccccn12)C1CCS(=O)(=O)C1 (stereo not given),20.6%,2.2,-21.8%,13.9,-4.6%,11.0%[2.33 µM]
Cc1ccc(C)c2c1cc(C)c1nnc(SCC(=O)c3cccs3)n12,23.2%,-5.3,?,-4.2,1.3%,12.6µM*
COc1cccc(-c2nnc(NC(=O)c3ccc(S(=O)(=O)N4CCOCC4)cc3)o2)c1,57.3%,-13.6,2.6%,-10.0,?,6.2%[59 µM]
CC1(C)CC(N2CCN(Cc3ccccc3)CC2)=CC(=[N+]2CCCCC2)C1,70.8µM*,0.0,17.8µM*,13.2,-20.0%,?
CCCCCCCCCCCCCCCC(=O)OC(C)C,/,/,/,/,/,19.8%[59 µM]
O=c1c2ccccc2nc(-c2ccc([N+](=O)[O-])cc2)n1O,3.9%,8.9,?,4.1,?,-2.1%
CSc1nsc(SC)c1C(=O)NCCNS(=O)(=O)c1ccc(C)cc1,29.6%,-0.4,-10.5%,-4.2,50.1µM*,2.82µM*
COc1ccccc1/C=c1\sc2nc(-c3ccco3)nn2c1=O,50.1µM*,0.0,17.8µM*,-8.8,35.5µM*,20µM*
COC(=O)c1ccccc1S(=O)(=O)Nc1cc(=O)c2ccccc2[nH]1,/,/,-29.8%,/,/,/
Cc1ccc(Cl)cc1N1CCN(C(=O)c2ccc(C)c(-n3c(C)nc4cccnc43)c2)CC1,9.2%,/,-30.0%,/,?,-45.3%[59 µM]
COCCCn1c(=N)c(C(=O)NC2CCCCC2)cc2c(=O)n3cc(C)ccc3nc21,31.8%,/,1.7%,/,3.2%,5.1%[59 µM]
Cc1cc(C(=O)CN2C(=O)C(=O)N(Cc3ccccc3)C2=O)c(C)n1-c1ccccc1F,2.5%,-6.5,-17.9%,-10.9,-17.1%,-3.7%
C/C(CC(=O)NC1CCCCC1)=N\NC(=O)c1ccc(Br)cc1,36.6%,-5.3,1.4%,3.8,1.7%,-19.1%
CC1=NN(C(N)=S)C(=O)C1N=Nc1ccccc1[N+](=O)[O-] (stereo not given),/,-9.9,/,-0.8,/,/
O=C(O)Cn1cccc1C(=O)c1ccccc1,56.4%,15.8,20.1%,4.7,5.6%,56.2µM*
COC(=O)c1cccc(C(=O)N2CCCC(Nc3ccc(C)c(C)c3)C2)c1 (stereo not given),8.6%,2.3,-31.6%,-2.4,?,50.1µM*
CCOc1cc(-c2ccc(OC(=O)c3ccc(C)cc3)c(OC)c2)cc(=O)c2c(C)oc(C)c12,4.5%,/,?,/,39.8µM*,?
Cc1ccccc1NC(=O)c1ccc2c(O)c(S(=O)(=O)c3ccccc3)c(=O)[nH]c2c1,42.1%,-28.7,0.7%,-21.2,?,50.1µM*!
COc1ccc2c(c1)CC(C(=O)NCCc1ccc(S(N)(=O)=O)cc1)CO2 (stereo not given),29.2%[57 µM],/,1.0%,/,-6.3%,8.3%[59 µM]
O=C(Nc1nnc2n1CCS2)c1ccc(Br)o1,29.1%,?,20µM*,?,20µM*,1.78µM*
SMILES,HP1b binding inh,CtBP-E1A inh,JMJD2A Tudor,Six1-Eya2 blk,BAZ2B block,G9a inh
O=C(Cc1ccc(-n2c(=S)[nH]c3ccccc3c2=O)cc1)N1CCC(N2CCCCC2)CC1,14.9%,-3.1,-19.3%,-3.7,?,50.1µM*
CCOc1ccc(OCC)c(NC(=O)C2C3C=CC(O3)C2C(=O)NCc2ccco2)c1 (stereo not given),-14.0%,-5.9,?,-4.6,?,50.1µM*
CCOCCCNC(=O)NC(CCC(C)C)c1c(-n2cccc2)sc2c1CCN(C)C2 (stereo not given),4.0%,/,-30.0%,/,?,-49.6%[59 µM]
COc1ccc(N2CCN(C(=O)C3Cc4ccccc4CN3C(=O)c3ccco3)CC2)cc1 (stereo not given),12.0%,-2.8,-22.2%,-6.2,-31.5%,?
CSc1ccc2c(c1)N(CC[C@H]1CCCCN1C)c1ccccc1S2,/,/,/,/,/,11.2µM*
CC(NCC1(N2CCOCC2)CCCCC1)C(=O)Nc1ccc(Cl)cc1Cl (stereo not given),2.3%,0.8,-14.8%,1.2,50.1µM*,31.6µM*
Cc1cc(NC(=S)Nc2cccc3ccccc23)n[nH]1,-14.0%,16.4,-23.0%,-1.5,-24.7%,1.12µM*
Cc1ccc(N(CC(=O)NCc2ccco2)C(=O)CCC(=O)Nc2ccccn2)c(C)c1,11.1%,-11.7,-13.7%,-14.8,-13.9%,22.4µM*
CCOc1ccccc1NC(=S)NC1CCCCC1,5.1%,-1.1,-17.9%,-1.3,-22.6%,-16.6%[59 µM]
O=c1ccc2ccc(O)c(O)c2o1,/,/,/,/,/,0.844µM*
CC(C)Sc1nnc(Nc2ccccc2)s1,34.8%,-1.2,-0.4%,0.2,5.4%,50.1µM*
O=S(=O)(c1ccc(Cl)c(NC(=S)N/N=C/c2ccc(O)cc2)c1)N1CCOCC1,-23.4%,4.0,?,?,-38.4%,1.41µM*
Cc1ccc(S(=O)(=O)NC(C(=O)Oc2ccc3ccc(=O)oc3c2)c2ccccc2)cc1 (stereo not given),37.3%,2.8,-11.6%,-4.6,1.0%,7.94µM*
O=C(O)c1cn(-c2ccc(N3CCCC3)c(F)c2)c2c(F)c(F)c(F)cc2c1=O,4.5%,1.3,?,0.0,-37.8%,44.7µM*
CC1CCN(S(=O)(=O)c2ccc(N/N=C(/C#N)C(N)=O)cc2)CC1,-18.3%,-10.0,-15.5%,-21.7,-29.7%,6.3%[2.33 µM]
CC1CCC2C(=O)N(c3ccc(S(=O)(=O)c4ccccc4)cc3)C(=O)C2C1 (stereo not given),25.0%,4.7,-2.8%,0.6,3.0%,18.7%[59 µM]
Cc1ccc(Cl)cc1N1CCN(C(c2ccc(F)cc2)c2nnc(-c3ccccc3)o2)CC1 (stereo not given),11.8%,/,?,/,-18.9%,?
COc1cc(F)c(S(=O)(=O)N2CCN(S(=O)(=O)c3cccc(NC(C)=O)c3)CC2)c(F)c1,/,/,-15.0%,/,/,/
CN(C)c1ncnc2c1ncn2[C@H]1CN(Cc2cccnc2)C[C@@H](CO)O1,/,-10.6,/,-2.0,/,/
C=C(C)C(=O)Nc1cccc(C2=NOC3(C2)C[C@@H](C(N)=O)N(C(=O)c2cc([N+](=O)[O-])cc([N+](=O)[O-])c2C)C3)c1 (stereo not given in full),6.31µM*,5.3,17.8µM*,-24.6,28.2µM*,?
O=C(Nc1ccccc1)N1CCCC2(CCN(C(=O)c3csnn3)CC2)C1,/,/,/,/,/,10.2%[12.7 µM]
COc1cc(C(C(=O)NCC2CCCO2)N(C(=O)Cn2nnc3ccccc32)c2ccc(C(C)=O)cc2)ccc1O (stereo not given),19.3%,0.6,-12.9%,10.0,-0.2%,?
Cc1cc(C(=O)N/N=C/c2ccc([N+](=O)[O-])s2)n[nH]1,25.1%,?,-6.2%,-8.7,-15.5%,6.9%
N#C/C(=C\c1ccc(O)c(O)c1)C(=O)Nc1cccc2ncccc12,-8.0%,?,?,?,?,8.91µM*
CCc1c(C(=O)NNC(=O)Nc2ccc3c(c2)OCO3)csc1C,15.8%,1.6,-27.6%,-1.9,-20.9%,?
COc1ccccc1/C=C/C1=NC(=C\C=C/c2ccccc2)/C(=O)O1,?,0.0,56.2µM*,6.8,?,?

# High-throughput results from PubChem BioAssay.
